Results from PMC7862700, “An all-to-all approach to the identification of sequence-specific readers for epigenetic DNA modifications on cytosine”.

Key:
Test in all cases: DAPPL (digital affinity profiling via proximity ligation, sequencing); 10 mM Tris-HCl pH 7.5, 50 mM NaCl, 1 mM DTT, 4% glycerol, room temperature, 30 min; GST-TFs on glutathione beads, 16-mer random dsDNA library, 0.1% formaldehyde crosslink after washing; high values mean tight binding
[1] = target: T1, FEV (Homo sapiens, UniProt Q99581 1-238); conditions: protein: recombinant; tags: N-terminal GST; dsDNA, one strand shown
T1 sequence: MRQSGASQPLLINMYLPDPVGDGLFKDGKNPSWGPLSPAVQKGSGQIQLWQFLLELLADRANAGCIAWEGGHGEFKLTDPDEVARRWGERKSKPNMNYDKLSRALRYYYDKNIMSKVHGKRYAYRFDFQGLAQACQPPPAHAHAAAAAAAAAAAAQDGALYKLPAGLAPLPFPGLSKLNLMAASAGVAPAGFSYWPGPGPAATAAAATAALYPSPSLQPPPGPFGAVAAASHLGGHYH
Outline: (§1)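 In yeast, human transcription factors were expressed with a GST fusion, then pulled down on glutathione beads and given DNA barcodes. Pooled with a tag-only sample, they were exposed to 200 nmole of a 16-mer random double-stranded DNA library (Tris/NaCl/DTT/glycerol buffer, room temperature, 30 min), washed, crosslinked with 0.1% formaldehyde, proximity-ligated using BsaI/T4 ligase for 1 h at 37 °C, PCR-amplified and read on an Illumina NextSeq500. Each hexamer's frequency of reads for a factor, divided by the matching frequency for the tag-only sample, gives the binding signal.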

[2] = target: ETV5 (Homo sapiens, UniProt P41161 1-510); conditions: protein: recombinant; tags: N-terminal GST; dsDNA, one strand shown
Chain of ETV5 (P41161 whole entry): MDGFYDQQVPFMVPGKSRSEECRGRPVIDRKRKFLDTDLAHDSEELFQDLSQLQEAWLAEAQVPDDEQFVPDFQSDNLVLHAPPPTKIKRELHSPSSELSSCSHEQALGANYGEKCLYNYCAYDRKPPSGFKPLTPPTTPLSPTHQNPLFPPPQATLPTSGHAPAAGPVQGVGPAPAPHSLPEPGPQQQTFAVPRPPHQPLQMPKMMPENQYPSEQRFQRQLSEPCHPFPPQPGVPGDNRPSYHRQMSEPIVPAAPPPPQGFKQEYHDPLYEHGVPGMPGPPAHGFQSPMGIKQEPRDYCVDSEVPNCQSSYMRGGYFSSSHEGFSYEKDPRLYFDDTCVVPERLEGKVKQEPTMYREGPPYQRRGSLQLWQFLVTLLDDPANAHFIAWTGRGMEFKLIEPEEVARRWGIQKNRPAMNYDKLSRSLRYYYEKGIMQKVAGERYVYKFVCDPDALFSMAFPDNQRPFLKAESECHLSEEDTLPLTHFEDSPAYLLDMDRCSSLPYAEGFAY
Outline: as §1

[3] = target: HSF1 (Homo sapiens, UniProt Q00613 1-529); conditions: protein: recombinant; tags: N-terminal GST; chain copies: 3; dsDNA, one strand shown
Chain of HSF1 (Q00613 whole entry): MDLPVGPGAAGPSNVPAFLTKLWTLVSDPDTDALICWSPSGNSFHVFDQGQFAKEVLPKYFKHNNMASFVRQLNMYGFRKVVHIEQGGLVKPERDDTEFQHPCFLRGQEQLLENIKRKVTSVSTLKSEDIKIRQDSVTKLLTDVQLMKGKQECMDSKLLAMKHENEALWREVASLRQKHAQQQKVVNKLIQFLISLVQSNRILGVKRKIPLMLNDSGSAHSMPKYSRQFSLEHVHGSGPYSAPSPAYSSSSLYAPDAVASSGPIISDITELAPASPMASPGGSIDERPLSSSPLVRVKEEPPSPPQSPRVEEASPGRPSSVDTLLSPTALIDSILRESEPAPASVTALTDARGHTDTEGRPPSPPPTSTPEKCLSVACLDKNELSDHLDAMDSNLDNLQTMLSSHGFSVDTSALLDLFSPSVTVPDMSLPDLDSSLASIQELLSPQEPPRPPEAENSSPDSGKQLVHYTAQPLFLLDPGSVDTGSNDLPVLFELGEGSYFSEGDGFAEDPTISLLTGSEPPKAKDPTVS
Outline: as §1

[4] = target: T2, SPIC (Homo sapiens, UniProt Q8N5J4 1-248); conditions: protein: recombinant; tags: N-terminal GST; dsDNA, one strand shown
T2 sequence: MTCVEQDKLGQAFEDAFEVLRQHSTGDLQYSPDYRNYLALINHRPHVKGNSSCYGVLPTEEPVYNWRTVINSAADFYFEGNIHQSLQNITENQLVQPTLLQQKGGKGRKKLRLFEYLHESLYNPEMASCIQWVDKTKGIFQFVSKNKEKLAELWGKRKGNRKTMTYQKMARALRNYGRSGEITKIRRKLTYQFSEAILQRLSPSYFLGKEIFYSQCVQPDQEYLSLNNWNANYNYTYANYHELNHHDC
Outline: as §1

[5] = target: ELF4 (Homo sapiens, UniProt Q99607 1-663); conditions: protein: recombinant; tags: N-terminal GST; dsDNA, one strand shown
Chain of ELF4 (Q99607 whole entry): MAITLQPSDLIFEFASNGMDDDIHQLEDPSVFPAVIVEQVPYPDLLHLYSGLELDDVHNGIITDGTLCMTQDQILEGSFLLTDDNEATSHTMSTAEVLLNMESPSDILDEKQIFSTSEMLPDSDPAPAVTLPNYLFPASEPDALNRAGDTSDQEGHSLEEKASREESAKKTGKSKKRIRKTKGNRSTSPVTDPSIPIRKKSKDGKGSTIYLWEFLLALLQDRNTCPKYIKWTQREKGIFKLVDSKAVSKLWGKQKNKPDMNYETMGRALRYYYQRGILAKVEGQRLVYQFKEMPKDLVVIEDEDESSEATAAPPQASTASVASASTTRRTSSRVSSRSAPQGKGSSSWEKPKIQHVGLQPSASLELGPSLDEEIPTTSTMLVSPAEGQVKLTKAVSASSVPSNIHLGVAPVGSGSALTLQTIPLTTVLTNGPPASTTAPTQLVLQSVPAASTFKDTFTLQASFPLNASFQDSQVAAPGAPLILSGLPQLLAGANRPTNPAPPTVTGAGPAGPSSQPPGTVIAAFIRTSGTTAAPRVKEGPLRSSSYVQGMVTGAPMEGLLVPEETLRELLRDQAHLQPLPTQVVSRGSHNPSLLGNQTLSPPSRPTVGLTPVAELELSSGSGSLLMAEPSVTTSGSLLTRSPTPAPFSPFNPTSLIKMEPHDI
Outline: as §1

[6] = target: T3, ELK4 (Homo sapiens, UniProt P28324-2 1-405); conditions: protein: recombinant; tags: N-terminal GST; dsDNA, one strand shown
T3 sequence: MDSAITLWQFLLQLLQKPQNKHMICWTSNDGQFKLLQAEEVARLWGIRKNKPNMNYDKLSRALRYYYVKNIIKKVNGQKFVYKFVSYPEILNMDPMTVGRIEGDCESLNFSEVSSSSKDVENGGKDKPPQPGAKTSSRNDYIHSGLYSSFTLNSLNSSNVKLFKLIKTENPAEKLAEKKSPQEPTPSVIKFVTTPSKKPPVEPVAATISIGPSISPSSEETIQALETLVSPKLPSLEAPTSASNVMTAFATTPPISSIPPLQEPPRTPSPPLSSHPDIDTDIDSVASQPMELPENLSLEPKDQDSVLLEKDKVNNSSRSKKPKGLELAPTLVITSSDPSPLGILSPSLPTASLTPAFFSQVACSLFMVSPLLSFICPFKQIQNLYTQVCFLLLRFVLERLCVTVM
Outline: as §1

[7] = target: T4, ETV2 (Homo sapiens, UniProt O00321 1-342); conditions: protein: recombinant; tags: N-terminal GST; dsDNA, one strand shown
T4 sequence: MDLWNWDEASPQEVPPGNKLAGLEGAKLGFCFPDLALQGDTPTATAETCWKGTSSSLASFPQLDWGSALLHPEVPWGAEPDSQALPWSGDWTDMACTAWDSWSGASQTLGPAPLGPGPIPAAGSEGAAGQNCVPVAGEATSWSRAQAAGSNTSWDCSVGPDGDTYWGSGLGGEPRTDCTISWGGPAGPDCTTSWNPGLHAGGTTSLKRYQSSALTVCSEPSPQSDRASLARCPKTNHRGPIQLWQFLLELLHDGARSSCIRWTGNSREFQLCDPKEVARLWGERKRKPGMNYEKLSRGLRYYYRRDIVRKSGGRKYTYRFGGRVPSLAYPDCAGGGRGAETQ
Outline: as §1

[8] = target: T5, ELF3 (Homo sapiens, UniProt P78545 1-371); conditions: protein: recombinant; tags: N-terminal GST; dsDNA, one strand shown
T5 sequence: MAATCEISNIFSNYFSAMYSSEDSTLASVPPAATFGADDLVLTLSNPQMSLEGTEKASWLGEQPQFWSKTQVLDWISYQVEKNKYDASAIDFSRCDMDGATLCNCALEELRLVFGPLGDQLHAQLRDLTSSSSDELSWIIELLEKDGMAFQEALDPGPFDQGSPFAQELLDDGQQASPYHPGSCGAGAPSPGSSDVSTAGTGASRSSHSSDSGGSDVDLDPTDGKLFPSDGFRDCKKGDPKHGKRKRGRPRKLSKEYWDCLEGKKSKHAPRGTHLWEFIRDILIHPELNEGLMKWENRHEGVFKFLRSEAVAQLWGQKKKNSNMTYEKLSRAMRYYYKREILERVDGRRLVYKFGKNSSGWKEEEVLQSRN
Outline: as §1

[9] = target: CRX (Homo sapiens, UniProt O43186 1-299); conditions: protein: recombinant; tags: N-terminal GST; dsDNA, one strand shown
Chain of CRX (O43186 whole entry): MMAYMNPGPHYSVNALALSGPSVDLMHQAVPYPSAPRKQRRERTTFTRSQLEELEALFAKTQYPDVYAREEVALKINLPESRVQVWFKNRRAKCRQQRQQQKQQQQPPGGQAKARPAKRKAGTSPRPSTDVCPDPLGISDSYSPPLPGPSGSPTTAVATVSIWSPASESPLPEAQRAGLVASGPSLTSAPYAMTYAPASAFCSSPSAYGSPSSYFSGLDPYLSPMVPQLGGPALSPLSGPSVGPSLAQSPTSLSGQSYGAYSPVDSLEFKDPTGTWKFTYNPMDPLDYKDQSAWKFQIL
Outline: as §1

[10] = target: ETV1 (Homo sapiens, UniProt P50549 1-477); conditions: protein: recombinant; tags: N-terminal GST; dsDNA, one strand shown
Chain of ETV1 (P50549 whole entry): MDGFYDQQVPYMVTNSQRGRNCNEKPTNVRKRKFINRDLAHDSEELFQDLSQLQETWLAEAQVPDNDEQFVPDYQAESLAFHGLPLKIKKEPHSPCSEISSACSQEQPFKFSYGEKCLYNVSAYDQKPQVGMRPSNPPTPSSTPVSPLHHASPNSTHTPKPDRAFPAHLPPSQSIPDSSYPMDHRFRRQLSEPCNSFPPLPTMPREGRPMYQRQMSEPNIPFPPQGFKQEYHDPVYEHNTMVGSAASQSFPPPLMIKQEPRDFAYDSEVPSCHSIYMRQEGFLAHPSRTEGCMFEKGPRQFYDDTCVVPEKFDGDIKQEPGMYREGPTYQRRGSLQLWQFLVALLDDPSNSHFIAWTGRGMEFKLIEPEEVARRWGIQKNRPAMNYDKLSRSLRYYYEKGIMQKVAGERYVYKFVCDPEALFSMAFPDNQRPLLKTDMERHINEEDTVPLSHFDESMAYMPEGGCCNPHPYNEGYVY
Outline: as §1

[11] = target: T6, ERF (Homo sapiens, UniProt P50548 1-548); conditions: protein: recombinant; tags: N-terminal GST; dsDNA, one strand shown
T6 sequence: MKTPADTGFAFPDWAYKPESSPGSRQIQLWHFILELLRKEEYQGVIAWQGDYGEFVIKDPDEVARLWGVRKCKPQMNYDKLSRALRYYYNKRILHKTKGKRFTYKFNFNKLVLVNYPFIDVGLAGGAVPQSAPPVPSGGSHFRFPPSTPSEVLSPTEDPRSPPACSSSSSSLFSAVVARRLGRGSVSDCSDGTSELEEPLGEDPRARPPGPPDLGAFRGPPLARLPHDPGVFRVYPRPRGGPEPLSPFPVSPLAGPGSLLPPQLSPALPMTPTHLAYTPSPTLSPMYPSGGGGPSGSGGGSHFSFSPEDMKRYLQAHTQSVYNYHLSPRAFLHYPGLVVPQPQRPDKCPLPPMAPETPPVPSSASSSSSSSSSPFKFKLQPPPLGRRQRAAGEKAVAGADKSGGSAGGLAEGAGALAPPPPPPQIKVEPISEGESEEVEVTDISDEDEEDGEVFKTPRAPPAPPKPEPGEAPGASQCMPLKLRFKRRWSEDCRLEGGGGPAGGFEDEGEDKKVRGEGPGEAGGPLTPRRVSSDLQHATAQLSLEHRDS
Outline: as §1

[12] = target: T7, ETV3L (Homo sapiens, UniProt Q6ZN32 1-361); conditions: protein: recombinant; tags: N-terminal GST; dsDNA, one strand shown
T7 sequence: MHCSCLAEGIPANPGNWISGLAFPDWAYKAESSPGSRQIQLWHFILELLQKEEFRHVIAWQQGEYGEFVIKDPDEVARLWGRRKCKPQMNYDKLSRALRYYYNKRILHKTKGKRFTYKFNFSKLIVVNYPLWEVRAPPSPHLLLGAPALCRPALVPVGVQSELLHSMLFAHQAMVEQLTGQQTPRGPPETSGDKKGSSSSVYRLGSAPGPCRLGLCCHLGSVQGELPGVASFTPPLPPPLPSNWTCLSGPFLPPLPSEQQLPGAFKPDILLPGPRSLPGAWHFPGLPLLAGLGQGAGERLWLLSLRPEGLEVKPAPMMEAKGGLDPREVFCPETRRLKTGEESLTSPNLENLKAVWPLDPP
Outline: as §1

[13] = target: T8, ETS2 (Homo sapiens, UniProt P15036 1-469); conditions: protein: recombinant; tags: N-terminal GST; dsDNA, one strand shown
T8 sequence: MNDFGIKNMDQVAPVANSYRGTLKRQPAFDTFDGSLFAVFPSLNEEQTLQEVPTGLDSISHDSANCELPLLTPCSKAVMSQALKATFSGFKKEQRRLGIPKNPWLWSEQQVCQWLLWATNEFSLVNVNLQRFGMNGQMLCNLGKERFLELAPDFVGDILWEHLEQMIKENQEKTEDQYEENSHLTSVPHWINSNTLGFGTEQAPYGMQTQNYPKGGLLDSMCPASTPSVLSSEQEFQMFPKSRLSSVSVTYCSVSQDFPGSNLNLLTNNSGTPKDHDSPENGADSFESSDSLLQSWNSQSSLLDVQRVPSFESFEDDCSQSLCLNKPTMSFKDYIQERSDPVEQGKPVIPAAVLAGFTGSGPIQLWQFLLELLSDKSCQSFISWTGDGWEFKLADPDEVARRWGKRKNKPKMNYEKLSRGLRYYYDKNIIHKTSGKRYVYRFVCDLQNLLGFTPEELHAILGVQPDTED
Outline: as §1

[14] = target: T9, SPDEF (Homo sapiens, UniProt O95238 1-335); conditions: protein: recombinant; tags: N-terminal GST; dsDNA, one strand shown
T9 sequence: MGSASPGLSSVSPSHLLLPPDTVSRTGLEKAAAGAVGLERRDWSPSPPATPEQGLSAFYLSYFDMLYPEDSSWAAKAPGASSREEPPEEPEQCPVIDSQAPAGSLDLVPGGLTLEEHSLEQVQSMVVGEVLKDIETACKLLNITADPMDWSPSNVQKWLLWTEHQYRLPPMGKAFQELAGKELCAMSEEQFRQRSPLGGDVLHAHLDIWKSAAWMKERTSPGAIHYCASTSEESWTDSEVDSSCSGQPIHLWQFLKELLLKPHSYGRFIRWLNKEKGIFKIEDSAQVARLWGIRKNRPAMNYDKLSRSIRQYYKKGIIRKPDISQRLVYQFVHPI
Outline: as §1

[15] = target: T10, ETV7 (Homo sapiens, UniProt Q9Y603 1-341); conditions: protein: recombinant; tags: N-terminal GST; dsDNA, one strand shown
T10 sequence: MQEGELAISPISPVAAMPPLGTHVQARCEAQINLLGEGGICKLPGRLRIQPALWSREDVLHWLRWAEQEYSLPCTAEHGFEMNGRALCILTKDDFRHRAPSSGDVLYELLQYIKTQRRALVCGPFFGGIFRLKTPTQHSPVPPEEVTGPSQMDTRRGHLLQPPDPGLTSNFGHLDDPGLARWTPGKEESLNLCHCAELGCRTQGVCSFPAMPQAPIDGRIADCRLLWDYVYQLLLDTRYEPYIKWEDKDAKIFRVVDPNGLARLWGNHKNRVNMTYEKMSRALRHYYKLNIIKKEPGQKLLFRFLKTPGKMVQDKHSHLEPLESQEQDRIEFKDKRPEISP
Outline: as §1

[16] = target: T11, ELF5 (Homo sapiens, UniProt Q9UKW6-2 1-255); conditions: protein: recombinant; tags: N-terminal GST; dsDNA, one strand shown
T11 sequence: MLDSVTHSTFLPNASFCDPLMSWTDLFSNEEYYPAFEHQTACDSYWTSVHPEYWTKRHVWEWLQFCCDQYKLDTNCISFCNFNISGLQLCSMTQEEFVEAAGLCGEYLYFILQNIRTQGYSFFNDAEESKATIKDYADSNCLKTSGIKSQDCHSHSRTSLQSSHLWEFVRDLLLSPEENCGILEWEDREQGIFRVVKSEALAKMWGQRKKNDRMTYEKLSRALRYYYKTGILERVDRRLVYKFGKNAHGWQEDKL
Outline: as §1

[17] = target: T12, ETV3 (Homo sapiens, UniProt P41162-2 1-143); conditions: protein: recombinant; tags: N-terminal GST; dsDNA, one strand shown
T12 sequence: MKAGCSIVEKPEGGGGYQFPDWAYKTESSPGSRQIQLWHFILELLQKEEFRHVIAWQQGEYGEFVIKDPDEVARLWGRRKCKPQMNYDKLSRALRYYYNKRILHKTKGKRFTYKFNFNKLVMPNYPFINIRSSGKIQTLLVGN
Outline: as §1

[18] = target: ETV6 (Homo sapiens, UniProt P41212 1-452); conditions: protein: recombinant; tags: N-terminal GST; dsDNA, one strand shown
Chain of ETV6 (P41212 whole entry): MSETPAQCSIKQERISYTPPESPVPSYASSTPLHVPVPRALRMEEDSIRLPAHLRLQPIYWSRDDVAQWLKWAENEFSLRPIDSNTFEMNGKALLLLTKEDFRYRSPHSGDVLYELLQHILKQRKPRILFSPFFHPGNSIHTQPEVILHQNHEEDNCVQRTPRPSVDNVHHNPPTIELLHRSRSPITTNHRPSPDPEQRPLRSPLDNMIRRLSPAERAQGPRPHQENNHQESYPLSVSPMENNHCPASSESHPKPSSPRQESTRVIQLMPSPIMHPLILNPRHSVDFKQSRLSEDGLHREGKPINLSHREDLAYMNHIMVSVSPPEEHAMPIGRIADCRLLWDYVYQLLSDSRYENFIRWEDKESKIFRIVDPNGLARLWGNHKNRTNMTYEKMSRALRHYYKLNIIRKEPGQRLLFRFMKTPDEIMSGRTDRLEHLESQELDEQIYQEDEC
Outline: as §1

## TCATTA
[1]
  binding signal: 1.11 fold enrichment (6-mer frequency, TF over GST control)
[2]
  binding signal: 1.11 fold enrichment (6-mer frequency, TF over GST control)
[3]
  binding signal: 1.18 fold enrichment (6-mer frequency, TF over GST control)
[4]
  binding signal: 1.24 fold enrichment (6-mer frequency, TF over GST control)
[5]
  binding signal: 1.15 fold enrichment (6-mer frequency, TF over GST control)
[6]
  binding signal: 1.16 fold enrichment (6-mer frequency, TF over GST control)
[7]
  binding signal: 1.08 fold enrichment (6-mer frequency, TF over GST control)
[8]
  binding signal: 1.07 fold enrichment (6-mer frequency, TF over GST control)
[9]
  binding signal: 1.62 fold enrichment (6-mer frequency, TF over GST control)
[10]
  binding signal: 1.08 fold enrichment (6-mer frequency, TF over GST control)
[11]
  binding signal: 1.19 fold enrichment (6-mer frequency, TF over GST control)
[12]
  binding signal: 1.08 fold enrichment (6-mer frequency, TF over GST control)
[13]
  binding signal: 1.1 fold enrichment (6-mer frequency, TF over GST control)
[14]
  binding signal: 1.06 fold enrichment (6-mer frequency, TF over GST control)
[15]
  binding signal: 1.16 fold enrichment (6-mer frequency, TF over GST control)
[16]
  binding signal: 1.09 fold enrichment (6-mer frequency, TF over GST control)
[17]
  binding signal: 1.12 fold enrichment (6-mer frequency, TF over GST control)
[18]
  binding signal: 1.06 fold enrichment (6-mer frequency, TF over GST control)
